Assay outcomes deposited in PubChem BioAssay by The Scripps Research Institute Molecular Screening Center.
GSTO1 inh – blocks human GSTO1 in RBBP9 counter-screen. 1.1% of 300,000 active. AID 1974. inhibition, % at 5.96 µM. recombinant GSTO1, activity-based probe fluorescence polarization;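 active = inhibition above the campaign mean inhibition plus 3 SD, cut at about 35% in these data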
Target sequence (P78417 whole entry, looked up): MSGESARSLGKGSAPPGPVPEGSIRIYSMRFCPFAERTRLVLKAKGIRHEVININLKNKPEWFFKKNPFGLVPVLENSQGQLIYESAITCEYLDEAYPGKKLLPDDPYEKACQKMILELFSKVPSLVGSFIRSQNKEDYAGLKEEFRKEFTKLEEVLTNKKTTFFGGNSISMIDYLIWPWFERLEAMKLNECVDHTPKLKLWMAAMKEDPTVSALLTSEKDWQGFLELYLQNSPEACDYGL
PME-1 primary – blocks human protein phosphatase methylesterase 1; recombinant PME-1, FP-Rh probe fluorescence polarization; inhibition, % at 5.9 µM; 0.53% of 320,000 active; AID 2130;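 active = inhibition above the campaign mean of all compounds plus 3 SD, cut at about 26% in these data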;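 also: competitive labeling of PME-1 active site by serine hydrolase directed probe; inhibitors block probe labeling so polarization falls and inhibition rises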
Fam108B inh – Fam108B inhibition, counter-screen for RBBP9 inhibitors | recombinant Fam108B, FP-Rh probe fluorescence polarization | inhibition, % at 9.51 µM | 0.33% of 300,000 active | AID 1947;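 active = inhibition above the screen mean inhibition plus 3 SD, computed separately per campaign, cut at about 18% in these data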;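 also: inhibitors lower polarization as less probe binds the enzyme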
LYPLA1 counter – counter-screen for PME1 inhibitors: inhibitors of human LYPLA1. inhibition, % at 5.9 µM. O75608. recombinant LYPLA1, FP-Rh probe fluorescence polarization. 0.16% of 320,000 active. AID 2174;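 active = inhibition above the mean of all tested compounds plus 3 SD, set per campaign, cut at about 14% in these data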;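 also: inhibitors block serine hydrolase probe labeling of LYPLA1 so polarization falls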
Target sequence (O75608 whole entry, looked up): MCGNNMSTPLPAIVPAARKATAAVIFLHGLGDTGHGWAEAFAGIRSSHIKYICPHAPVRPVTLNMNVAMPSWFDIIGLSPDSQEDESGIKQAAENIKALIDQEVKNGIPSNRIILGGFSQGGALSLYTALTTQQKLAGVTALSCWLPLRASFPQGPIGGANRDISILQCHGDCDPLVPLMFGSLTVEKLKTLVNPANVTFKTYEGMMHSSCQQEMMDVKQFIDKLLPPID
LYPLA2 counter – counter-screen for PME1 inhibitors: inhibitors of human LYPLA2 | recombinant LYPLA2, FP-Rh probe fluorescence polarization | inhibition, % at 5.9 µM | AID 2177 | 0.38% of 320,000 active;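 active = inhibition above the screen-wide mean plus 3 SD, limit set per campaign, cut at about 26% in these data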
Target sequence (O95372 whole entry, looked up): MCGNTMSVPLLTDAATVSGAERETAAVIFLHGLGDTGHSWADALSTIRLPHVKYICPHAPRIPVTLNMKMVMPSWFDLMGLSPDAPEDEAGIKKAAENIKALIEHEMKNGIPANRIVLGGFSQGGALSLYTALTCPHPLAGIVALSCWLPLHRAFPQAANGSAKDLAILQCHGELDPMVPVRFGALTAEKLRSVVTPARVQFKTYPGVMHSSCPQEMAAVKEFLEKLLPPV
PAD4 inh – blocks human protein arginine deiminase 4; recombinant PAD4, RCA probe fluorescence polarization; inhibition, % at 6.36 µM; 0.41% of 330,000 active;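 active = percent inhibition above a cutoff equal to the mean of all tested compounds plus 3 SD, cut at about 15% in these data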
PAD4 FP conf – PAD4 (human) inhibition, confirmed; shares compounds with PAD4 inh; recombinant PAD4, RCA probe fluorescence polarization; inhibition, % at 6.36 µM; 28% of 1,200 active; AID 488796;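 active = mean inhibition across replicates above the hit cutoff set by the earlier primary screen, cut at about 15% in these data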;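 also: inhibitors block active-site labeling by the probe so polarization falls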
Of the large screens only hits and unclear results are named; the others gave an inactive call (follow-up assays come after a bar, where shown). Rows were chosen to be rich in hits. Some 1.8% of all compounds tested hit in one or more screens of this group.

Cc1ccccc1-n1sc2cc(F)ccc2c1=O	PAD4 inh 21 | PAD4 FP conf 28
Cc1ccc(-n2nc(C)c3c2OC(N)=C(C#N)C3c2ccncc2)cc1 (stereo not given)	none
Cc1cccc(NC(=O)C2CCN(S(=O)(=O)c3c(C)c(C)cc(C)c3C)CC2)n1	none
CC/C(=N\Nc1ccnc2cc(Cl)ccc12)c1ccc(O)cc1	none
Cc1ccc(C(=O)NCc2ccc(F)cc2)cc1NC1=NC2CS(=O)(=O)CC2S1 (stereo not given)	none
CCOC(=O)C1=C(C)NC(C)=C(C(=O)OC)C1c1ccco1 (stereo not given)	none
COc1ccccc1NC(=O)c1sc2nc(C)cc(C)c2c1N	none
Cc1ccc(-c2csc(NC(=O)CSC3=NCCS3)n2)cc1	PAD4 inh 20 | PAD4 FP conf 16
O=C(Nc1ccc(Nc2ccccc2)cc1)c1ccccc1	PAD4 inh 46 | PAD4 FP conf inactive
COc1ccc(-c2nc(C(=O)NCCCN3CCOCC3)cc3c2[nH]c2ccccc23)cc1OC	PAD4 inh 59 | PAD4 FP conf 67
NC(=Nc1ccc(N)cc1)C(N)=Nc1ccc(N)cc1	PAD4 inh 46 | PAD4 FP conf inactive
NC(=O)C1CCCN(CC(O)COCc2ccc(Cl)cc2)C1 (stereo not given)	none
Cn1c(SCCN2CCCC2)nnc1C1CCN(S(=O)(=O)c2cccc(F)c2)CC1	none
CC(=O)Nc1c(S(=O)(=O)c2ccccc2)c2nc3ccccc3nc2n1Cc1ccccc1	none
O=C(Nc1ccc(Cl)cc1)N1CCN(Cc2ccc3c(c2)OCO3)CC1	none
CC(=O)c1cccc(OCc2cc(C(=O)N3CCSCC3)no2)c1	PAD4 inh 35.0 | PAD4 FP conf inactive
CC1CN(c2ccc(NC(=S)Nc3ccc(N4CC(C)OC(C)C4)cc3)cc2)CC(C)O1 (stereo not given)	PAD4 inh 20 | PAD4 FP conf inactive
C=CCNC(=O)/C(=C\c1ccc(Br)cc1)NC(=O)c1ccccc1OC	none
CCN(CC)c1ccc(N=Cc2ccc(N(CC)CC)cc2O)cc1	GSTO1 inh 57, PAD4 inh 17 | PAD4 FP conf inactive
CC(O)CC(=O)NOCc1ccccc1 (stereo not given)	none (no result: GSTO1 inh, PME-1 primary, Fam108B inh, LYPLA1 counter, LYPLA2 counter)
COc1ccc(N2C(=O)CSC23C(=O)Nc2ccccc23)cc1 (stereo not given)	PAD4 inh 16 | PAD4 FP conf inactive
COc1ccc(C(C(=O)NC2CCCC2)N(C(=O)c2ccoc2C)c2ccc(C)c(C)c2)cc1 (stereo not given)	none
CCC(C)N=C1SCC(C)(/C=N/O)S1 (stereo not given)	none
CCOc1ccc(C(=O)OCC(=O)Nc2ccc(SC(F)F)cc2)cc1OCC	none
COc1cc2ccccc2cc1C(=O)NC1CCC(C)CC1 (stereo not given)	PAD4 inh 16 (no result: GSTO1 inh, PME-1 primary, Fam108B inh, LYPLA1 counter, LYPLA2 counter) | PAD4 FP conf inactive
CCOC(=O)C1=C(C)NC(=O)C(C#N)C1c1ccco1 (stereo not given)	PAD4 inh 18 | PAD4 FP conf inactive
Cn1c(SCC(=O)Nc2ccc(Br)cn2)nnc1C1CC1	PAD4 inh 156 | PAD4 FP conf 23
Nc1ccc(-c2c3ccc(=O)cc-3oc3cc(O)ccc23)c(C(=O)O)c1	PAD4 inh 21 (no result: GSTO1 inh, Fam108B inh) | PAD4 FP conf inactive
COc1cc(OC)c(OC)cc1/C=N/NC(=O)c1ccc2nc[nH]c2c1	PAD4 inh 16 | PAD4 FP conf inactive
Cn1nnnc1Sc1ncnc2scc(-c3ccc([N+](=O)[O-])cc3)c12	PAD4 inh 17 (no result: GSTO1 inh, Fam108B inh) | PAD4 FP conf inactive
Cc1ccc(C)c(CN2CCSCC2)c1	none
C=CCN(C(=O)c1csnn1)C(C(=O)NCc1ccc(F)cc1)c1ccc(F)cc1 (stereo not given)	PAD4 inh 15 | PAD4 FP conf inactive
CCc1nnc(N/N=C/c2ccccc2Cl)n1N	PAD4 inh 36 | PAD4 FP conf inactive
O=C(O)c1cccc(-c2ccc(/C=N/NC(=O)c3cccnc3)o2)c1	none
COc1ccc(/C=N/Nc2nnc(C)n2N)cc1OC	PAD4 inh 25 | PAD4 FP conf inactive
O=C(c1cc(-c2cccs2)on1)N1CCN(c2ccccc2)CC1	none
Nn1c(SCC(=O)N2CCCC2=O)nnc1-c1cccs1	none
CCOC(=O)c1cc(S(=O)(=O)Nc2ccc(OC)cc2OC)cn1C	PAD4 inh 31 | PAD4 FP conf inactive
CC(C)CCc1c(O)nc(SCC(=O)N2CCCCCC2)[nH]c1=O	PAD4 inh 16 | PAD4 FP conf inactive
CCCc1c(O)nc(SCCN(CCC)CCC)[nH]c1=O	PAD4 inh 48 | PAD4 FP conf inactive
Cc1ccnc(Sc2ccc([N+](=O)[O-])cc2[N+](=O)[O-])n1	PAD4 inh 22 | PAD4 FP conf 24
CC1=NN(c2ccccc2)C(=O)/C1=C\c1cc(C)n(-c2ccccc2)c1C	none
Cc1nnc(N/N=C/c2ccc(-c3ccc(Br)cc3)o2)n1N	PAD4 inh 24 | PAD4 FP conf inactive
CCc1nnc(N/N=C/c2ccccc2F)n1N	PAD4 inh 43 | PAD4 FP conf inactive
Cc1cccc2c1NC(C)CC2C (stereo not given)	PAD4 inh 15.4 | PAD4 FP conf inactive
CCOC(=S)SCC(=O)Nc1nc(-c2ccccc2)cs1	PAD4 inh 25 | PAD4 FP conf 25
O=C(COc1ccc(Br)cc1)NCCCNC(=O)c1cccnc1	none
O=C(CN1c2cccc3cccc(c23)S1(=O)=O)Nc1ccc(S(=O)(=O)N2CCOCC2)cc1	PAD4 inh 17 | PAD4 FP conf 32
COc1ccc(NC(=O)C(c2cc3c(cc2[N+](=O)[O-])OCO3)N(C)C)cc1 (stereo not given)	PAD4 inh 31.1 | PAD4 FP conf inactive
Cn1cccc1-c1cc(C(=O)N/N=C/c2ccccc2Cl)[nH]n1	none
O=C(Nc1ccc(F)c(Cl)c1)Nn1cnnc1	none
O=C(Nc1ccc(Cc2ccncc2)cc1)c1ccc(Cl)c([N+](=O)[O-])c1	none
CCOC(=O)C1=C(C)NC(C)=C(C(=O)OCC)C1c1ccccc1/C=C/C(=O)OC(C)(C)C	none
Cc1ccc(NC(=O)c2ccc(=O)[nH]n2)cc1C	none
CCOC(=O)c1c(Nc2ccccc2)sc(/C=C2\C=Nc3ccccc32)c1O	none
O=C1CCCC(O)=C1N=Nc1c(Cl)cc(C(F)(F)F)cc1Cl	PAD4 inh 85 | PAD4 FP conf inactive
O=c1c2cc(F)ccc2sn1-c1ccccc1	PAD4 inh 41 (no result: GSTO1 inh, Fam108B inh) | PAD4 FP conf 36
Cn1cccc1/C=C1\SC(=S)N(NC(=O)c2ccccc2Cl)C1=O	PAD4 inh 18 | PAD4 FP conf inactive
O=C1NC(=O)c2cc3ccccc3cc21	none (no result: GSTO1 inh, Fam108B inh)
O=C(COC(=O)CC1CC2CCC1C2)Nc1cccc(S(=O)(=O)NC2=NCCCCC2)c1 (stereo not given)	none
CCCC(=O)N(Cc1cc(=O)[nH]c2ccccc12)c1cccc(C)c1	PAD4 inh 22.0 | PAD4 FP conf 48.9
O=c1oc2ccccc2n1CSC1=NCCS1	PAD4 inh 17 | PAD4 FP conf inactive
CCOC(=O)c1c(N2C(=O)CC(Sc3ccccc3C(=O)O)C2=O)sc(C)c1C (stereo not given)	PAD4 inh 16.9 | PAD4 FP conf inactive
O=c1c(O)c(-c2ccccc2)oc2cc(O)cc(O)c12	none (no result: GSTO1 inh, PME-1 primary, Fam108B inh, LYPLA1 counter, LYPLA2 counter)
